Test results reported in PubChem BioAssay (Tox21).
Inconclusive results are not listed. The source made the active and inactive calls. Unless noted, calls follow the shape of the dose curve; as a rule, active = well fitted curve in the direction sought with a large enough effect in the repeat runs; inconclusive = weak or mixed curves; inactive = no such curve, though single readings can be large; an effect the other way counts as inactive or inconclusive.

Tests used:
[1] = qHTS assay to test for compound auto fluorescence at 535 nm (green) in HEK293 cells (AID 720680)
[2] = qHTS assay to test for compound auto fluorescence at 460 nm (blue) in HEK293 cell free culture (AID 720681)
How it was run: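 Test compounds were pinned into cell-free culture medium (DMEM with 10% FBS) and fluorescence was read directly at Ex/Em 405/460 nm. Signals were expressed as fluorescence equivalents of triamterene, with DMSO vehicle as control.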

[3] = qHTS assay to test for compound auto fluorescence at 535 nm (green) in HEK293 cell free culture (AID 720682)
How it was run: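 Fluorescein serves as the green reference fluorophore; each compound's intrinsic emission at 535 nm (excitation 485 nm) is reported as an equivalent amount of that dye, measured in serum-containing DMEM without cells.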

[4] = qHTS assay to test for compound auto fluorescence at 590 nm (red) in HEK293 cell free culture (AID 720683)
How it was run: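 Tox21 10K library compounds were pinned into cell-free DMEM with 10% FBS and fluorescence was read at excitation 540 nm. Activity is expressed as Rose Bengal sodium equivalency.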

[5] = qHTS assay to test for compound auto fluorescence at 590 nm (red) in HepG2 cell free culture (AID 720684)
How it was run: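 Red fluorescence (540 nm excitation, 590 nm emission) was measured after compound transfer into cell-free MEM supplemented with 10% FBS. Values are equivalencies against Rose Bengal sodium.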

[6] = qHTS assay to test for compound auto fluorescence at 460 nm (blue) in HepG2 cell free culture (AID 720685)
How it was run: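 Compound (23 nL) or DMSO pinned into cell-free MEM with 10% FBS; blue fluorescence read at 405/460 nm excitation/emission, expressed as auto-fluorescence equivalency to triamterene.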

[7] = qHTS assay to test for compound auto fluorescence at 535 nm (green) in HepG2 cell free culture (AID 720686)
[8] = qHTS assay to test for compound auto fluorescence at 460 nm (blue) in HepG2 cells (AID 720687)
How it was run: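 Cells (2,000/well in MEM with 10% FBS) attached overnight at 37 C, then were exposed to compound or DMSO for 1 hr at 37 C, 5% CO2. Fluorescence read at Ex/Em 405/460 nm, expressed as triamterene-equivalent signal.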

[9] = target: Glucocorticoid receptor (Homo sapiens) (UniProt P04150); assay: qHTS assay to identify small molecule agonists of the glucocorticoid receptor (GR) signaling pathway (AID 720691; active = well fitted activation curve with a large enough effect in the signal ratio in the repeat runs, not every such curve was filed as active; the % refers to the signal ratio); conditions: GR-bla HeLa, beta-lactamase reporter ratio, 18 h; activation: at 62.4 µM (top of the series)
Chain of Glucocorticoid receptor (Homo sapiens) (P04150 whole entry, looked up): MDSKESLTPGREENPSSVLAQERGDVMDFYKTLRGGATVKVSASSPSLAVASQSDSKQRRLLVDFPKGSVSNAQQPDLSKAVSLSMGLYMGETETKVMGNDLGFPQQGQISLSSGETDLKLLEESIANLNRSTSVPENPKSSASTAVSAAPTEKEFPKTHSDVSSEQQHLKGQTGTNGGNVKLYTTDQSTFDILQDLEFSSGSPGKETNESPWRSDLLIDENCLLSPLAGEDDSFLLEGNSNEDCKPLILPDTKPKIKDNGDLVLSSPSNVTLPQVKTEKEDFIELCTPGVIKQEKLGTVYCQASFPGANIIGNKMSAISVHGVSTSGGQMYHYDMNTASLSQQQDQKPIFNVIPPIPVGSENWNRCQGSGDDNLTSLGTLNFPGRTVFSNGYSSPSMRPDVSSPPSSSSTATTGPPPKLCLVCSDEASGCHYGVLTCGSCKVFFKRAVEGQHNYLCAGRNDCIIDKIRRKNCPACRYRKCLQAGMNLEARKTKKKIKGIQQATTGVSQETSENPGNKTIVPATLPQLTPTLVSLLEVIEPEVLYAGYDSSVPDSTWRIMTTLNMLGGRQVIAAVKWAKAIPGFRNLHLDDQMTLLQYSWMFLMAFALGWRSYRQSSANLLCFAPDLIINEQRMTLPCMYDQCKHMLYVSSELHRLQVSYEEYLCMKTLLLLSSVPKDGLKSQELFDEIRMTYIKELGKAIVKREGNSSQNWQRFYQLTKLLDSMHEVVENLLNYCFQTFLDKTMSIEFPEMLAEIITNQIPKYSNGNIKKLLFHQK
How it was run: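 qHTS in GR-bla HeLa cells: 4 h settling at 37 C/5% CO2, 18 h compound incubation at 37 C, 2 h LiveBLAzer B/G FRET substrate at room temperature, fluorescence intensity measured.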

[10] = qHTS assay to identify small molecule antagonists of the glucocorticoid receptor (GR) signaling pathway - cell viability counter screen (AID 720693); also: nearly all actives have a fitted effect of over 55% in size
[11] = qHTS assay for identifying genotoxic compounds that show differential cytotoxicity against isogenic chicken DT40 cell lines with known DNA damage response pathways - wild type cell line (AID 743012); also: nearly all actives have a fitted effect of over 60% in size; also: potency is read from the fitted curve at half-maximal effect
How it was run: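 First, wild type DT40 cells were plated at 300 per well and equilibrated about 0.5 h at 37 C/5% CO2. Next, compounds in DMSO were added and exposure lasted 40 h. Finally, CellTiter-Glo was added for 30 min at room temperature and luminescence recorded.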

[12] = qHTS assay for identifying genotoxic compounds that show differential cytotoxicity against isogenic chicken DT40 cell lines with known DNA damage response pathways - Rad54/Ku70 mutant cell line (AID 743015); also: nearly all actives have a fitted effect of over 60% in size; also: potency is read from the fitted curve at half-maximal effect
[13] = qHTS assay to identify small molecule antagonists of the androgen receptor (AR) signaling pathway - cell viability counter screen (AID 743033; also: nearly all actives have a fitted effect of over 45% in size)
[14] = target: Androgen receptor (Homo sapiens) (UniProt P10275); assay: qHTS assay to identify small molecule agonists of the androgen receptor (AR) signaling pathway (AID 743036; active = well fitted activation curve with a large enough effect in the signal ratio in the repeat runs, with a control signal flat, not every such curve was filed as active; the % refers to the signal ratio)
Chain of Androgen receptor (Homo sapiens) (P10275 whole entry, looked up): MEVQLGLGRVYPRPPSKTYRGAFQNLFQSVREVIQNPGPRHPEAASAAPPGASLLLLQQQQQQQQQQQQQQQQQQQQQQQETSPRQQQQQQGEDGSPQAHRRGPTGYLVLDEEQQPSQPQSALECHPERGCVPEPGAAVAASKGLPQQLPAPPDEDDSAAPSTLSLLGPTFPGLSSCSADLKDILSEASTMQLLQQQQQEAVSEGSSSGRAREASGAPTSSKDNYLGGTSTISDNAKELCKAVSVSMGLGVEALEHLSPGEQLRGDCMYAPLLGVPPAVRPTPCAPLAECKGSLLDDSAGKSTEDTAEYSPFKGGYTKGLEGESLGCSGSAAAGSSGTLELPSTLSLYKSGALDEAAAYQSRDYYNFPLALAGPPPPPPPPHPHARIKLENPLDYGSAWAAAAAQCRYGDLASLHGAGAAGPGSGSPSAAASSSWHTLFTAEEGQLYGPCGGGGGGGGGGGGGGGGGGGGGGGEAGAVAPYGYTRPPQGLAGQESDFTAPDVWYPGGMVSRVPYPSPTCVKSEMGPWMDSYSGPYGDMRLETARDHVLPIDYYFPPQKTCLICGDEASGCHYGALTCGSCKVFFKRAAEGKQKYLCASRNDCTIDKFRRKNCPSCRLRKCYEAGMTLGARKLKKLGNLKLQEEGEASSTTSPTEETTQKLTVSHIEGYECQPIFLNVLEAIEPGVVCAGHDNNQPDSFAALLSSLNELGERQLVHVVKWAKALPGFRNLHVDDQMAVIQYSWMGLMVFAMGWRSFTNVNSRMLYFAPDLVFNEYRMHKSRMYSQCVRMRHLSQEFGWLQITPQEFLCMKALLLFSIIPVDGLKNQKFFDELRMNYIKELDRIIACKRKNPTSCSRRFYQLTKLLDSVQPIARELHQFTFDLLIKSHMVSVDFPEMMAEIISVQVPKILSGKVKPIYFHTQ
How it was run: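 Fluorescence from a beta-lactamase FRET substrate served as read-out in AR-UAS-bla GripTite HEK293 cells. Cells were treated with DMSO-dissolved compounds for 16 h at 37C, then with LiveBLAzer B/G substrate for 2 h at room temperature.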

[15] = target: Androgen receptor (Homo sapiens) (UniProt P10275); assay: qHTS assay to identify small molecule agonists of the androgen receptor (AR) signaling pathway using the MDA cell line (AID 743040; also: nearly all actives have a fitted effect of over 20% in size)
How it was run: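 MDA-kb2 breast carcinoma cells stably carrying an MMTV-driven luciferase reporter (AR- and GR-responsive) were seeded and held 5 h at 37C, 0% CO2, then exposed to compounds in DMSO for 16 h. Luminescence was read 30 min after ONE-Glo addition.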

[16] = qHTS assay to identify small molecule antagonists of the androgen receptor (AR) signaling pathway using the MDA cell line - cell viability counter screen (AID 743041; also: nearly all actives have a fitted effect of over 45% in size)
How it was run: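 MDA-kb2 AR-luc human breast carcinoma cells (MMTV-luciferase, AR/GR responsive) were treated with compounds plus R1881 agonist for 16 h at 37 °C. Viability was read as CellTiter-Fluor fluorescence in the same wells as the reporter assay.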

[17] = target: Androgen receptor (Homo sapiens) (UniProt P10275); assay: qHTS assay to identify small molecule antagonists of the androgen receptor (AR) signaling pathway using the MDA cell line (AID 743042; also: nearly all actives have a fitted effect of over 55% in size)
How it was run: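 MDA-kb2 cells (human breast carcinoma, stably carrying an MMTV-luciferase reporter responsive to AR and GR) were plated at 3,000 cells/well and preincubated 5 hr at 37C, then given compound plus R1881 agonist for 16 h. ONE-Glo luminescence was read.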

[18] = qHTS assay for identifying genotoxic compounds that show differential cytotoxicity against isogenic chicken DT40 cell lines with known DNA damage response pathways - Rev3 mutant cell line (AID 743014); also: nearly all actives have a fitted effect of over 55% in size; also: potency is read from the fitted curve at half-maximal effect

Measured: Potency

Cc1cccc(C)c1NC(=O)NC1=CCCN1C
not listed: [18]
inactive: all other assays above

CC#CCC(C)[C@H](O)/C=C/[C@@H]1[C@H]2c3cccc(CCCC(=O)O)c3O[C@H]2C[C@H]1O (stereo not given in full)
not listed: [14] | [18]
inactive: all other assays above

CC[C@H]1NC(=O)[C@@H](NC(=O)c2ncccc2O)[C@@H](C)OC(=O)[C@H](c2ccccc2)NC(=O)[C@@H]2CC(=O)CCN2C(=O)[C@H](Cc2ccccc2)N(C)C(=O)[C@@H]2CCCN2C1=O
not listed: [18]
inactive: all other assays above

CNc1cc(OC)c(C(=O)N[C@H]2CCN(Cc3ccccc3)[C@H]2C)cc1Cl
active: [11] 5.96 µM | [12] 8.41 µM
not listed: [14] | [15] | [17] | [18]
inactive: all other assays above

CC(C)[C@H](N)C(=O)OCC(CO)OCn1cnc2c(=O)[nH]c(N)nc21 (stereo not given in full)
not listed: [12] | [14] | [15] | [17]
inactive: all other assays above

COc1ccc2c(c1)N(C[C@H](C)CN(C)C)c1ccccc1S2
active: [11] 11.4 µM | [18] 11.4 µM
not listed: [12] | [13] | [14] | [15] | [17]
inactive: all other assays above

Cc1onc(-c2ccccc2)c1C(=O)N[C@@H]1C(=O)N2[C@@H]1SC(C)(C)[C@@H]2C(=O)O
not listed: [13] | [14] | [15] | [17]
inactive: all other assays above

CCOC(=O)COc1ccc2c(C)c(CCN(CC)CC)c(=O)oc2c1
not listed: [12]
inactive: all other assays above

C[C@H](CCCC(C)(C)O)[C@H]1CC[C@H]2[C@@H]3CC=C4C[C@@H](O)CC[C@]4(C)[C@H]3CC[C@]12C
active: [11] 1.68 µM | [18] 0.211 µM | [12] 10.6 µM
not listed: [13] | [14]
inactive: all other assays above

Cc1ccccc1CNc1ncnc2c1ncn2[C@@H]1O[C@H](CO)[C@@H](O)[C@H]1O
active: [11] 16.8 µM | [18] 21.1 µM
not listed: [12] | [14] | [15] | [17]
inactive: all other assays above

CCCCCCCCCCCCCCCCCCCCCC(=O)Nc1ccn([C@@H]2O[C@H](CO)[C@@H](O)[C@@H]2O)c(=O)n1
active: [11] 18.8 µM | [18] 23.7 µM
not listed: [12] | [13]
inactive: all other assays above

Cc1cc(-n2c(=O)[nH]c(=O)n(C)c2=O)ccc1Oc1ccc(S(=O)(=O)C(F)(F)F)cc1
active: [11] 26.6 µM | [18] 26.6 µM | [12] 26.6 µM
not listed: [13] | [14] | [15] | [17]
inactive: all other assays above

Cc1nc(NS(=O)(=O)c2ccc(N)cc2)nc(C)c1Br
not listed: [14] | [15] | [17] | [18]
inactive: all other assays above

CC(C)C[C@H](NC(=O)[C@@H](Cc1c[nH]c2ccccc12)NC(=O)[C@H](Cc1ccc(O)cc1)NC(=O)[C@H](CO)NC(=O)[C@H](Cc1c[nH]c2ccccc12)NC(=O)[C@H](Cc1cnc[nH]1)NC(=O)[C@@H]1CCC(=O)N1)C(=O)N[C@@H](CCCN=C(N)N)C(=O)N1CCC[C@@H]1C(=O)NCC(N)=O
not listed: [12] | [14] | [15] | [17]
inactive: all other assays above
